# Records with an inconclusive call do not appear. Calls of active or inactive are those of the source. Unless noted, the call rests on the fitted dose curve; in most records, active means well fitted curve in the direction sought with a large enough effect in the repeat runs; inconclusive means weak or mixed curves; inactive means no such curve, though single readings can be large; an effect the other way counts as inactive or inconclusive.
# What was measured:
# [1] = molecular target: Cytochrome P450 3A4 (Homo sapiens) (UniProt P08684); assay: qHTS Assay for Activators of Cytochrome P450 3A4 (AID 885; active means well fitted curve in the direction sought with a large enough effect; an effect the other way counts as inactive or inconclusive; further: nearly all actives have a fitted effect of over 65% in size)
# How it was run: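 Activators are scored by enhanced luminescence from CYP3A4 conversion of luciferin-PPXE (25uM, equal to KM) to luciferin, after 60 min at RT with an NADPH-regenerating system.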
# [2] = Confirmation and Secondary Assay for Modulators of Hemoglobin Beta Chain Splicing at IVS2 654 locus (AID 910; active means well fitted curve in the direction sought with a large enough effect; an effect the other way counts as inactive or inconclusive;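 further: HeLa cells stably carrying EGFP split by mutant beta-globin IVS2-654 intron; per-well total GFP intensity by laser scanning cytometry after 2-day treatment; % of control where 0% means no effect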)
# How it was run: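 Readout: per-well total peak green fluorescence (488 nm ex, 500–520 nm em) from objects 5–250 µm, reflecting correct splicing of an EGFP-654 reporter. Compounds were applied for 2 days at 37 °C to overnight-plated HeLa EGFP-654 cells; controls were DMSO and 500 nM IVS2-654 PNA.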
# [3] = Confirmation and Secondary Assay for Modulators of Hemoglobin Beta Chain Splicing at IVS2 705 locus (AID 930; active means well fitted curve in the direction sought with a large enough effect; an effect the other way counts as inactive or inconclusive;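 further: HeLa cells stably expressing the EGFP-705 splicing reporter; GFP fluorescence per well restored by corrected splicing of the IVS2-705 intron in EGFP; % of control where 0% means no effect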)
# How it was run: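 First, HeLa EGFP-705 cells are seeded at 500/well in Optimem with 2% FCS and left overnight. Next, compound or DMSO is added for 2 days. Finally wells are laser-scanned and total peak GFP intensity scored.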
# [4] = qHTS Assay for Lipid Storage Modulators (AID 1519; calls by dose curve; on activity change, negative = inhibition: on the % scale 0 is the no-effect control and ±100 the full control effect); settings: Drosophila S3 cells, BODIPY lipid droplet/cell ratio, laser cytometry, cells loaded with oleic acid; for activity change, negative = inhibition: at 57.5 µM (top of the series)
# How it was run: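 Cells seeded at 5,000 per well were treated with compounds over a concentration series and loaded with oleic acid (400 uM, as added). Lipid droplet fluorescence (488 nm excitation, 500-530 nm channel) was read by laser-scanning cytometry and normalized to 20 uM Triacsin C.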
# [5] = molecular target: Cytochrome P450 2D6 (Homo sapiens) (UniProt P10635); assay: Cytochrome P450 family 2 subfamily D member 6 (CYP2D6) small molecule antagonists: luciferase biochemical (cell-free) qHTS assay (AID 1645840); further: nearly all actives have a fitted effect of over 55% in size; further: potency means the concentration at half of the fitted maximal effect; on activity change, negative = inhibition: on the % scale 0 is the no-effect control and ±100 the full control effect
# How it was run: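 P450-Glo CYP2D6 system: proluciferin substrate converted by enzyme to luciferin, read by luminescence proportional to activity. Enzyme-substrate mix with compound 10 min at room temperature, then NADPH regeneration 1 h before detection reagent.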
# [6] = measured here: cell count channel max response
# [7] = measured here: lipid channel max response
# Chain of Cytochrome P450 2D6 (Homo sapiens) (P10635 whole entry, looked up): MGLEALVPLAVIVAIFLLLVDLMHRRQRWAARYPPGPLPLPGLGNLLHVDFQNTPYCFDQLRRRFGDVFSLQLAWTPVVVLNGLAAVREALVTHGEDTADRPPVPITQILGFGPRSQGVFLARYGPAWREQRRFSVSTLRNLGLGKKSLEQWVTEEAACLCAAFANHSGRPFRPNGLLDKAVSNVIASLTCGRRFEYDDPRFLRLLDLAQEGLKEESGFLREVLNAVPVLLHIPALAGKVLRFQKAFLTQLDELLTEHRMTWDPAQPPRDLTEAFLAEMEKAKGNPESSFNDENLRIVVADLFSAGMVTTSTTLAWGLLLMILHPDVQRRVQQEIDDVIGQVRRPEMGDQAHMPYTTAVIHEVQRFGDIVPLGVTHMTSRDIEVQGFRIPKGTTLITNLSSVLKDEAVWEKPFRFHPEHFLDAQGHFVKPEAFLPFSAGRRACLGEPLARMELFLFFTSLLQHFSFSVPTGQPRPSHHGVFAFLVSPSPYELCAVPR
# Chain of Cytochrome P450 3A4 (Homo sapiens) (P08684 whole entry, looked up): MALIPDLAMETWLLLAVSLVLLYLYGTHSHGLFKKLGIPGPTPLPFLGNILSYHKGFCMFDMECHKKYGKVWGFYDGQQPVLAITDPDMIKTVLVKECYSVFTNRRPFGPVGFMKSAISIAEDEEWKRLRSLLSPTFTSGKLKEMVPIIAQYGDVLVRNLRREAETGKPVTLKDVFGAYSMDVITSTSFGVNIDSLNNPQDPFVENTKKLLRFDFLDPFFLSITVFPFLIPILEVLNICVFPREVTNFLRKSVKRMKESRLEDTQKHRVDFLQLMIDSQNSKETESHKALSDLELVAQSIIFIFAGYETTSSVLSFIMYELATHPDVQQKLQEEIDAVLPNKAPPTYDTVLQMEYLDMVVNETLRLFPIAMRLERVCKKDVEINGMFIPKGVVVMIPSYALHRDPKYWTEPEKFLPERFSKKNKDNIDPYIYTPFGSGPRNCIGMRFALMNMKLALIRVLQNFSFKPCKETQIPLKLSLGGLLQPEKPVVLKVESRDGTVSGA
smiles,measurement,setting,value
C=CC(C1=CC(=O)C(OC)=CC1=O)c1ccc(O)cc1 (stereo not given),Potency,[1],inactive
same,Potency,[2],inactive
same,Potency,[3],inactive
same,"activity change, negative = inhibition",[4],12.9% (inactive)
same,max response,[4]; [6],1.65%
same,max response,[4]; [7],16.7%
C#C[C@@]1(O)CCC2C3CCc4cc(O)ccc4C3CC[C@@]21C (stereo not given in full),Potency,[2],inactive
same,Potency,[3],inactive
same,"activity change, negative = inhibition",[4],6.48% (inactive)
same,max response,[4]; [6],1.86%
same,max response,[4]; [7],11.2%
CCC(=O)OC1C2CC3=C4CC(=O)OC(c5ccoc5)[C@]4(C)CCC3[C@@](C)(C2=O)C(CC(=O)OC)C1(C)C (stereo not given in full),Potency,[2],inactive
same,Potency,[3],inactive
same,"activity change, negative = inhibition",[4],-15.8% (inactive)
same,max response,[4]; [6],-7.4%
same,max response,[4]; [7],-17%
NCCOCCOCCOCCOCCN1CCN(C(c2ccc(Cl)cc2)c2ccc(Cl)cc2)CC1,Potency,[5],6.74 µM (active)
CCc1ccc(C(=O)c2cn(CC(=O)Nc3ccc(OC)c(OC)c3)c3ccc(C)cc3c2=O)cc1,Potency,[5],inactive
Cc1cccn2c(=O)c(/C=C(\C#N)c3nc4ccccc4s3)c(Oc3ccc(F)cc3)nc12,Potency,[5],inactive
CC(=O)O[C@@]1(C(C)=O)CCC2C3C=C(Cl)C4=CC(=O)CC[C@]4(C)C3CC[C@]21C (stereo not given in full),Potency,[2],inactive
same,Potency,[3],inactive
same,"activity change, negative = inhibition",[4],-2.19% (inactive)
same,max response,[4]; [6],-10.2%
same,max response,[4]; [7],-9.83%
COc1ccc(Br)c2c1-c1nc(NC(=O)c3cccc(C)c3)sc1C2,Potency,[5],inactive
COc1cccc(C(=O)NC(c2ccc(Cl)cc2)c2cc(Cl)c3cccnc3c2O)c1 (stereo not given),Potency,[5],inactive
COc1ccc(CCNc2nc(SCc3ccccc3F)nc3ccccc23)cc1OC,Potency,[5],0.151 µM (active)
Cc1nn(CC(=O)NCCc2ccccc2)c(=O)c2c1sc1ccccc12,Potency,[5],12 µM (active)
CC(CCC(=O)O)C1CCC2C3C(O)C[C@@H]4CC(O)CC[C@@]4(C)C3CC(O)[C@]12C (stereo not given in full),Potency,[2],inactive
same,Potency,[3],inactive
same,"activity change, negative = inhibition",[4],4.41% (inactive)
same,max response,[4]; [6],-4.16%
same,max response,[4]; [7],0.136%
CCN1CCN(CCCNC(=O)c2cc3c(s2)-c2c(C)cccc2OC3)CC1,Potency,[5],10.7 µM (active)
CCCCC[C@H](O)CC[C@@H]1[C@H]2Cc3cccc(OCC(=O)O)c3C[C@H]2C[C@H]1O,Potency,[5],inactive
COc1ccc(C(=O)Nc2ccc3oc(-c4ccc(OC)cc4)nc3c2)cc1,Potency,[5],inactive
Cc1ncc(Cl)cc1NCc1ccc(C(=O)N[C@@H](CC2CCCC2)C(=O)NC2CC2)s1,Potency,[5],15.1 µM (active)
CC1(C#N)CCN(c2c(C(=O)N3CCC(C(=O)C4CC4)CC3)cnc3ccc(F)cc23)CC1,Potency,[5],10.7 µM (active)
NCCCCC(NC(CCc1ccccc1)C(=O)O)C(=O)N1CCCC1C(=O)O (stereo not given),Potency,[2],inactive
same,Potency,[3],inactive
same,"activity change, negative = inhibition",[4],8.08% (inactive)
same,max response,[4]; [6],11.1%
same,max response,[4]; [7],24.7%
O=C(CSc1nnc(-c2cccc(F)c2)c(-c2cccc(F)c2)n1)NC1CCCCC1,Potency,[5],inactive
O=C(O)c1cc(O)c2c(O)c3c(O[C@@H]4O[C@H](CO)[C@@H](O)[C@H](O)[C@H]4O)cccc3c(-c3c4cc(C(=O)O)cc(O)c4c(O)c4c(O[C@@H]5O[C@H](CO)[C@@H](O)[C@H](O)[C@H]5O)cccc34)c2c1,Potency,[5],15.1 µM (active)
Cn1c(=O)c2c(nc(CN3CCN(C(=O)C4CC4)CC3)n2Cc2cccc(F)c2)n(C)c1=O,Potency,[5],inactive
CC1CCCCC1N(Cc1ccccc1)[S+](=O)([O-])c1ccc([S+](=O)([O-])N(C)C)cc1 (stereo not given),Potency,[5],inactive
CN1CCCC1c1cccnc1 (stereo not given),Potency,[2],inactive
same,Potency,[3],inactive
same,"activity change, negative = inhibition",[4],7.69% (inactive)
same,max response,[4]; [6],11.9%
same,max response,[4]; [7],23.7%
CCCCC1CCC(CCCC(C)CCC(=O)O)CC1 (stereo not given),Potency,[5],inactive
Cc1ccc(NC(=O)Cn2cc(C(=O)c3ccco3)c3ccccc32)c(C)c1,Potency,[5],6.74 µM (active)
CN(C)[S+](=O)([O-])c1ccc([S+](=O)([O-])N(Cc2cccs2)Cc2ccccc2Cl)cc1,Potency,[5],1.9 µM (active)
CN1N=C(N)c2cn([C@@H]3O[C@H](COP(=O)(O)O)[C@@H](O)[C@H]3O)c3ncnc1c23,Potency,[5],inactive
OC[C@@H](O)C(O)[C@@H](O)CO (stereo not given in full),Potency,[5],inactive
COc1ccc(NC(=O)C2CCCN(c3nnc(C)c4c(C)n(-c5ccccc5)nc34)C2)cc1Cl (stereo not given),Potency,[5],16.9 µM (active)
C[C@@]12CCC3c4ccc(O)cc4CCC3C1CCC2O (stereo not given in full),Potency,[2],inactive
same,Potency,[3],inactive
same,"activity change, negative = inhibition",[4],-2.04% (inactive)
same,max response,[4]; [6],-0.621%
same,max response,[4]; [7],-0.569%
O=C(Nc1cccc(Cl)c1)Nc1ccccc1OCc1cc(=O)n2ccccc2n1,Potency,[5],inactive
CCOc1ccc(CNC(=O)Cn2c(=O)c3cccn3c3ccc(F)cc32)cc1OC,Potency,[5],inactive

# From PubChem BioAssay (NCATS)
